The values below come from ChEMBL document CHEMBL1961873, “Compounds: GSK PKIS; Assays: Nanosyn kinase panel” (2012).

Test [1] has as its system Epidermal growth factor receptor (Homo sapiens), P00533 [T790M]. The settings on record: at 1 µM.
The test system of test [2] is Epidermal growth factor receptor (Homo sapiens), P00533 [L858R,T790M]. The settings on record: at 0.1 µM.
Test [3] shares this test system. The settings on record: at 1 µM.
In test [4] the target is Ephrin type-A receptor 2 (Homo sapiens) (UniProt P29317). The settings on record: at 0.1 µM.
The target is the same in test [5]. The settings on record: at 1 µM.
Test [6] has as its target T1, Ephrin type-A receptor 3 (Homo sapiens) (UniProt P29320).
T1 sequence (whole entry): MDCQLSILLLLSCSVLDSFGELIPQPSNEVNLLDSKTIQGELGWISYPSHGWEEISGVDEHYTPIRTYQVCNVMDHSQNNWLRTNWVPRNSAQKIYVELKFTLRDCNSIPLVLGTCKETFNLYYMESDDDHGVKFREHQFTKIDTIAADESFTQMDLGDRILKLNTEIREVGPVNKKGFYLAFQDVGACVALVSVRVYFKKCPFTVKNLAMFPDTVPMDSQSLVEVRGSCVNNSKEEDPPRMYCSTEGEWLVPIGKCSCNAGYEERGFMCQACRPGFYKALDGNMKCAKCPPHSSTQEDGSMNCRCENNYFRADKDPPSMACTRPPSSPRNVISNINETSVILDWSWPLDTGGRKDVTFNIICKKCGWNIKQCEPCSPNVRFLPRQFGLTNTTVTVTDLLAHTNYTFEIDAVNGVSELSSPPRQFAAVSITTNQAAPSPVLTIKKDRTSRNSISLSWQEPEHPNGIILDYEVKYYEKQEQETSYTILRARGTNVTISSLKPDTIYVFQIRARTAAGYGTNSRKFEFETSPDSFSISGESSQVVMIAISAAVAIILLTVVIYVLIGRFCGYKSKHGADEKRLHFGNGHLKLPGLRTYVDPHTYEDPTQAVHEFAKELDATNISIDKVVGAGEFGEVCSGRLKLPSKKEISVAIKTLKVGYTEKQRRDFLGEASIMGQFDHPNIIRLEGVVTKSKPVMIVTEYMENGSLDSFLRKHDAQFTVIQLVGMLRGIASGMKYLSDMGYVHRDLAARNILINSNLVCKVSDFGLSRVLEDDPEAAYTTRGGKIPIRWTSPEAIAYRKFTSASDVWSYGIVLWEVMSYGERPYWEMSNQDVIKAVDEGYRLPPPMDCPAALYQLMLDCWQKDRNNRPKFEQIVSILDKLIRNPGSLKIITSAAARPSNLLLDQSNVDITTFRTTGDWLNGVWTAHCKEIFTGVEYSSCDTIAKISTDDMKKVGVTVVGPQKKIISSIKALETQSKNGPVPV
The settings on record: at 0.1 µM.

Test [7] deals with T1, Ephrin type-A receptor 3 (Homo sapiens). The settings on record: at 1 µM.
In test [8] the target is Ephrin type-A receptor 4 (Homo sapiens) (UniProt P54764). The settings on record: at 0.1 µM.
Test [9] has the same target. The settings on record: at 1 µM.
In test [10] the target is T2, Ephrin type-B receptor 2 (Homo sapiens) (UniProt P29323).
T2 sequence (whole entry): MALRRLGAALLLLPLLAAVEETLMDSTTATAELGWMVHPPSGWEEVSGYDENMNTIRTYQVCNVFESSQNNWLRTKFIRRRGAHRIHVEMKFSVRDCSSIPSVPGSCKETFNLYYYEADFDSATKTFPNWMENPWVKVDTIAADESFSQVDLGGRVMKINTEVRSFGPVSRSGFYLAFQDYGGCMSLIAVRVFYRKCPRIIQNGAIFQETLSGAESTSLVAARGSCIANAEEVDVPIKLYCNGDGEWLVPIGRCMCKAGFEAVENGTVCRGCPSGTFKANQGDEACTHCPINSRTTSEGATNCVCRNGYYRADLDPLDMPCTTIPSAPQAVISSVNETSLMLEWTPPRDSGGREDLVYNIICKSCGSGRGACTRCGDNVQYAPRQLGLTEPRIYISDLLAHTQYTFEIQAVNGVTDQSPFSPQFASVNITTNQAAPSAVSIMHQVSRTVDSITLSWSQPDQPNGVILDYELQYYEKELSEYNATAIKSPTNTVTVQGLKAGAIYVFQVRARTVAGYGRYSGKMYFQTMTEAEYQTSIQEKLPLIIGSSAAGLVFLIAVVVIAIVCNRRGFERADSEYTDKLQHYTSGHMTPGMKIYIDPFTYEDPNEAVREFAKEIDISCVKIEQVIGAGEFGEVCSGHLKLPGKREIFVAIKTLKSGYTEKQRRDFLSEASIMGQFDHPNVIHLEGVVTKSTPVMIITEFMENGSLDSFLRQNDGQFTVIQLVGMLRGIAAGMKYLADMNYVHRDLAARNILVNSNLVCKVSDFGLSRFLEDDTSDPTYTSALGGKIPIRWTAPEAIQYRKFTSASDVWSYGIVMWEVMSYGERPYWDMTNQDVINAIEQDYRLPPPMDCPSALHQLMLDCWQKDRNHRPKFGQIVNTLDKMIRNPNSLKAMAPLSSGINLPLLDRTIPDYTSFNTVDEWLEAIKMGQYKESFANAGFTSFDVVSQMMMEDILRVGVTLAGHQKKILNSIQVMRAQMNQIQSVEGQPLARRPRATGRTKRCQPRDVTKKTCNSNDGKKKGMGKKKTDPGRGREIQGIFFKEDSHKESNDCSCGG
The settings on record: at 0.1 µM.

Test [11] concerns the target T2, Ephrin type-B receptor 2 (Homo sapiens). The settings on record: at 1 µM.
For test [12], the target named is T3, Ephrin type-B receptor 3 (Homo sapiens) (UniProt P54753).
T3 sequence (whole entry): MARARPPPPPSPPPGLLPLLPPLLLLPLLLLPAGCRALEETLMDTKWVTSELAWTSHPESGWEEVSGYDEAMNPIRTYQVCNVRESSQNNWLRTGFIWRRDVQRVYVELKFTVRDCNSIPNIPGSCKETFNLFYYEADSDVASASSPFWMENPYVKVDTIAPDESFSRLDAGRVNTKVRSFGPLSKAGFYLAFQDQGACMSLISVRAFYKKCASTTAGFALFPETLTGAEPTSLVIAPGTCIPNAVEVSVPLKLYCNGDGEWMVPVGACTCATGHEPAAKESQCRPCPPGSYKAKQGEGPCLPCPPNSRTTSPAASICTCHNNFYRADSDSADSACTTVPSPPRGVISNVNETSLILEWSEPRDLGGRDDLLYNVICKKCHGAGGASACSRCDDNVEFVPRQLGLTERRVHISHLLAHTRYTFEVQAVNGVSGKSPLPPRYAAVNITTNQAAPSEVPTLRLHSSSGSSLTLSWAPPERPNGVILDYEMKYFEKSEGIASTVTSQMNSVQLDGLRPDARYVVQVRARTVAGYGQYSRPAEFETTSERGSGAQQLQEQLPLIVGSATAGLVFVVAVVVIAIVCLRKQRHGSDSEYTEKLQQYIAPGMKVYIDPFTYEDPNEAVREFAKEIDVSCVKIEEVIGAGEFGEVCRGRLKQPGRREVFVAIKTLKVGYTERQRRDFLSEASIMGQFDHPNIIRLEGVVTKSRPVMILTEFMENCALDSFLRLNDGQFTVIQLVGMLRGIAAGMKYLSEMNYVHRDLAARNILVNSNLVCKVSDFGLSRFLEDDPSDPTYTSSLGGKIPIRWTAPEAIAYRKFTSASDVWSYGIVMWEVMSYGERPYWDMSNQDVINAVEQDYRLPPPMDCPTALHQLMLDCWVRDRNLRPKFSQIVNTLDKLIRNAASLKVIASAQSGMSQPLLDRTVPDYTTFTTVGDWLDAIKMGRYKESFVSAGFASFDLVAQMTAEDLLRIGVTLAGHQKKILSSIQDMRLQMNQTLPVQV
The settings on record: at 0.1 µM.

The target in test [13] is T3, Ephrin type-B receptor 3 (Homo sapiens). The settings on record: at 1 µM.
Test [14] deals with T4, Ephrin type-B receptor 4 (Homo sapiens) (UniProt P54760).
T4 sequence (whole entry): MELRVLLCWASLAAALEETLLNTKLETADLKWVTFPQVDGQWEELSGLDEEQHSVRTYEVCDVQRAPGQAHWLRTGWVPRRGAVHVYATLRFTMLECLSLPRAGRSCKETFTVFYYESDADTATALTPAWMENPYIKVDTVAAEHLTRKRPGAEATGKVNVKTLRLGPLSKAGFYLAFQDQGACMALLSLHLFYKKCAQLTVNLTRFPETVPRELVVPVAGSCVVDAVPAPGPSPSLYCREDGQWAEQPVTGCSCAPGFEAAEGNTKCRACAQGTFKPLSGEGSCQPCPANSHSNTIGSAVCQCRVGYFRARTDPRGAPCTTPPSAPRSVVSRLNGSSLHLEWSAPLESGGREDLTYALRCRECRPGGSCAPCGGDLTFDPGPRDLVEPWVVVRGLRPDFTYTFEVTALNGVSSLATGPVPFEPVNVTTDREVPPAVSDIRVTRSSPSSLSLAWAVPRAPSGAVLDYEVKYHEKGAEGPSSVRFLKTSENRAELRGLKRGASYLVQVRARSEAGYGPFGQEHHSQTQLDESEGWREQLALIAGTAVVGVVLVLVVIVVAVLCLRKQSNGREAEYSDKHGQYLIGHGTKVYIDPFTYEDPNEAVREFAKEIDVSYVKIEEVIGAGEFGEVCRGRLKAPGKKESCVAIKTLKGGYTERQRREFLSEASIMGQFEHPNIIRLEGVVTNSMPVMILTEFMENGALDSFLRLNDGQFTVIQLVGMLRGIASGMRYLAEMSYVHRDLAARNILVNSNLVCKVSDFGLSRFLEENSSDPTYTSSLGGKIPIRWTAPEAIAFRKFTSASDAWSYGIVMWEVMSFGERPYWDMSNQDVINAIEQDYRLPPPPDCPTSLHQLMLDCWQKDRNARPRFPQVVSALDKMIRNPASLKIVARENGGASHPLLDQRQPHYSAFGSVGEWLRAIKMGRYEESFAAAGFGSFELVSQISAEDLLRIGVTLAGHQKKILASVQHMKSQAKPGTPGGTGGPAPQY
The settings on record: at 0.1 µM.

Test [15] has as its target T4, Ephrin type-B receptor 4 (Homo sapiens). The settings on record: at 1 µM.
The target of test [16] is Receptor tyrosine-protein kinase erbB-2 (Homo sapiens) (UniProt P04626). The settings on record: at 0.1 µM.
Chain of Receptor tyrosine-protein kinase erbB-2 (Homo sapiens) (P04626 whole entry): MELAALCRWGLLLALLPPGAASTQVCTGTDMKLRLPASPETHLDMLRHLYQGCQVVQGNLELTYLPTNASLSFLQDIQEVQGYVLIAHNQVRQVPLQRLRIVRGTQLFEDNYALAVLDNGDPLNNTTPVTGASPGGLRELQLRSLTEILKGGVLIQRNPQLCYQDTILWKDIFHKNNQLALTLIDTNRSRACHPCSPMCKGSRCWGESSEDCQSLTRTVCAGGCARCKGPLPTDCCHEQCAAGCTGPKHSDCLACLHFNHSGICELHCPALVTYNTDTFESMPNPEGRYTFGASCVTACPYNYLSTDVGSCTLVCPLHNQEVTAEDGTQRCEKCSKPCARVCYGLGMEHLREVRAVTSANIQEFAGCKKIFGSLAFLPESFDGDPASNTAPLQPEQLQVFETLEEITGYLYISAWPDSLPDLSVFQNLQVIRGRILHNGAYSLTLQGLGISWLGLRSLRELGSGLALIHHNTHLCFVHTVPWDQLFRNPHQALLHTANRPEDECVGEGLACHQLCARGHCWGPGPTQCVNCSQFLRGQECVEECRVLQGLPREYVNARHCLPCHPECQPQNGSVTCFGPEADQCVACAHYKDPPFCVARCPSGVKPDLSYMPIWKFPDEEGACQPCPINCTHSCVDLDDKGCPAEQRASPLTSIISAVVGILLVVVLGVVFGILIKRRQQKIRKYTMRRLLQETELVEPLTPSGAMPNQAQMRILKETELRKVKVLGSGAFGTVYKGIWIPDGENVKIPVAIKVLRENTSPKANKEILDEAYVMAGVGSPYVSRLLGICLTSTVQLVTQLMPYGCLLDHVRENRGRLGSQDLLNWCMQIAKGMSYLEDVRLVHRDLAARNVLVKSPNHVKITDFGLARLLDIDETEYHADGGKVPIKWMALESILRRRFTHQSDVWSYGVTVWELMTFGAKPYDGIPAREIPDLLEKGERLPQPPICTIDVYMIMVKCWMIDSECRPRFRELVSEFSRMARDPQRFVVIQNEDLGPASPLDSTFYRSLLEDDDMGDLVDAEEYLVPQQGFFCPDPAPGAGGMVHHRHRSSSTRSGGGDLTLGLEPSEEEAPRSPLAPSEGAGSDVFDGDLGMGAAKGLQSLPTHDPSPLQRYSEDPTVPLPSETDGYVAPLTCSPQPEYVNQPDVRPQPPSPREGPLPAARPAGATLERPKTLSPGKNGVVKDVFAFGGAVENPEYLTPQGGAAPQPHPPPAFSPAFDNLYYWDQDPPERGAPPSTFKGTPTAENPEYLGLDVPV
Test [17] has the same target. The settings on record: at 1 µM.
In test [18] the target is Receptor tyrosine-protein kinase erbB-4 (Homo sapiens) (UniProt Q15303). The settings on record: at 0.1 µM.
Chain of Receptor tyrosine-protein kinase erbB-4 (Homo sapiens) (Q15303 whole entry): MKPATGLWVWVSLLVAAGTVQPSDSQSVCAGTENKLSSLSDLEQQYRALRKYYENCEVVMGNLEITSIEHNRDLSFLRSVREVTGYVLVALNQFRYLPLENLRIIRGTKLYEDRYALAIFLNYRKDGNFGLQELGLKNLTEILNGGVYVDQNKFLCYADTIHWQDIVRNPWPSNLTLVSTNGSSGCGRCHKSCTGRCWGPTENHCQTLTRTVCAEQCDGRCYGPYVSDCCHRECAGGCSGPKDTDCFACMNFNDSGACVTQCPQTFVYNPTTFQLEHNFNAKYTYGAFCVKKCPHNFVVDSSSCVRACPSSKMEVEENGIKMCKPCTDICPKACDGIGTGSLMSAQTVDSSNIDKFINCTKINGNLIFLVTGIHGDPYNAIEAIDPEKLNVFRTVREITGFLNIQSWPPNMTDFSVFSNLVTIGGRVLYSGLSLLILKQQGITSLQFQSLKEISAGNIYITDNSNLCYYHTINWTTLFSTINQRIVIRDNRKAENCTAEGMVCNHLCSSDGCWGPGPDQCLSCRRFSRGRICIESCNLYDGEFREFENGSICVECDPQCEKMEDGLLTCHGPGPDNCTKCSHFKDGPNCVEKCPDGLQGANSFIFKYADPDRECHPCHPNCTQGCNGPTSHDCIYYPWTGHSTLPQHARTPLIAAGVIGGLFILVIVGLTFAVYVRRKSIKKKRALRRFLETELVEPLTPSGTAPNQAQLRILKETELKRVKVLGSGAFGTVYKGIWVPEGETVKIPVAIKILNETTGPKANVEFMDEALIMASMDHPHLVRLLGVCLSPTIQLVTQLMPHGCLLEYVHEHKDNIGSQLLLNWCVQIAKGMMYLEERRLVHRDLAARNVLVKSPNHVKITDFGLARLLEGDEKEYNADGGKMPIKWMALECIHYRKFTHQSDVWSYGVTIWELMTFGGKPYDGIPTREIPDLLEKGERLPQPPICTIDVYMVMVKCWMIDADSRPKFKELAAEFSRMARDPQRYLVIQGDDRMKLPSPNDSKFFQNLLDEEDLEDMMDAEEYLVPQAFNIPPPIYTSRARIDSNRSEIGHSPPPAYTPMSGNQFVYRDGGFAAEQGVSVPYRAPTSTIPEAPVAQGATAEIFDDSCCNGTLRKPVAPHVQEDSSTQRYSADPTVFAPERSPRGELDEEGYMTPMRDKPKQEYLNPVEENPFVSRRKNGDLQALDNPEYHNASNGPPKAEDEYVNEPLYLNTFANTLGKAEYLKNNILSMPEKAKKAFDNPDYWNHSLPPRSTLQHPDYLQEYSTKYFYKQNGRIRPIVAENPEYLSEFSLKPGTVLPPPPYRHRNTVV
Test [19] shares this target. The settings on record: at 1 µM.
Test [20] addresses Tyrosine-protein kinase Fer (Homo sapiens) (UniProt P16591). The settings on record: at 0.1 µM.

Chain of Epidermal growth factor receptor (Homo sapiens), P00533 [T790M] (P00533 whole entry T790M): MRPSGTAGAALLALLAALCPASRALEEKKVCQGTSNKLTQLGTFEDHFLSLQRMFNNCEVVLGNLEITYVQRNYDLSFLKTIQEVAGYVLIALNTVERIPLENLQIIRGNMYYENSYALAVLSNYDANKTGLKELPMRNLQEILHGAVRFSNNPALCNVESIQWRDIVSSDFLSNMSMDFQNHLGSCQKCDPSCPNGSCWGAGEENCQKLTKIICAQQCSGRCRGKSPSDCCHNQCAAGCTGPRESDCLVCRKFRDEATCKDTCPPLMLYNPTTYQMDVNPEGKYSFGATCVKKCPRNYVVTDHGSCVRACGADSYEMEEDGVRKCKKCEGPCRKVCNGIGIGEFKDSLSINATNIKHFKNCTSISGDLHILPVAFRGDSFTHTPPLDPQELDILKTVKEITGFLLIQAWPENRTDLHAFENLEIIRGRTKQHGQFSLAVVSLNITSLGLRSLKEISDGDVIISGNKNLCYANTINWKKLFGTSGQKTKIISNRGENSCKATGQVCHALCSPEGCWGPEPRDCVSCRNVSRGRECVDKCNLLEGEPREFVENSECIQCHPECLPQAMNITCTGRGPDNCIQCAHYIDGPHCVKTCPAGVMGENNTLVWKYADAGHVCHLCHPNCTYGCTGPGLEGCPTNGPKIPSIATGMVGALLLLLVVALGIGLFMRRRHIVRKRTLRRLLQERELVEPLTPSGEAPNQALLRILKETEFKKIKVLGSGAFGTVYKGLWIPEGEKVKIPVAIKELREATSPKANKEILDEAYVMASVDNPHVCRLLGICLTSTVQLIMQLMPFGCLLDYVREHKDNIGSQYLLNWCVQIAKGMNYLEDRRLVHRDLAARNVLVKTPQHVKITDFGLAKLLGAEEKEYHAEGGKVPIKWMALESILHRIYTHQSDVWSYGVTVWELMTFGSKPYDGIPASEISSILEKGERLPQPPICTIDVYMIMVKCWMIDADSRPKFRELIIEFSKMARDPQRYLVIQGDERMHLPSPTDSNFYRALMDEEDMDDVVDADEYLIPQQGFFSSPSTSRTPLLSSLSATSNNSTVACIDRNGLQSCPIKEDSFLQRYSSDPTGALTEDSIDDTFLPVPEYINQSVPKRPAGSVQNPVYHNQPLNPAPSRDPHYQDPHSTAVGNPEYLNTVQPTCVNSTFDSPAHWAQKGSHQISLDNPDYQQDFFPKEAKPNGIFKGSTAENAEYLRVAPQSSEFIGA
Chain of Tyrosine-protein kinase Fer (Homo sapiens) (P16591 whole entry, looked up): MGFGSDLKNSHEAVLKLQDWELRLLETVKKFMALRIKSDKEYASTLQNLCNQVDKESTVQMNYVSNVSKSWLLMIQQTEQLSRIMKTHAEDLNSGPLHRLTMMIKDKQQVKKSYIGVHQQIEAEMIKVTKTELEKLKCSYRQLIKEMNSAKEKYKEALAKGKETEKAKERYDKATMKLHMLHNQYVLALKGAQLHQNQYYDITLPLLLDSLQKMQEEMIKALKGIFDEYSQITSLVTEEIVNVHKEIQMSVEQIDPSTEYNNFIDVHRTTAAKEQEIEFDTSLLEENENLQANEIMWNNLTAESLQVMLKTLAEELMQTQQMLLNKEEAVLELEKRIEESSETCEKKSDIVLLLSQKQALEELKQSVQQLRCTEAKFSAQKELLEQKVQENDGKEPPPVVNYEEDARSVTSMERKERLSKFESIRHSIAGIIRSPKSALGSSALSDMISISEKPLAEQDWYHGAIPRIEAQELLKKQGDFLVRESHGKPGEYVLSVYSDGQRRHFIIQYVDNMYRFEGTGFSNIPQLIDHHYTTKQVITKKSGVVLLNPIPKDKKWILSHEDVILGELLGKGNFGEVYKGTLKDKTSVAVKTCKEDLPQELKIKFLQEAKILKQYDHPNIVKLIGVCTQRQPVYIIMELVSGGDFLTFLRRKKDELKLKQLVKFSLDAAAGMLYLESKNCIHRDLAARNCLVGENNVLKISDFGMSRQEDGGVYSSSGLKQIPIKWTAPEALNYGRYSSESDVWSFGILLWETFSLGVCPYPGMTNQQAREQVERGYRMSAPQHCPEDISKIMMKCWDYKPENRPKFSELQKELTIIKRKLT

A word on the inhibition: it is the relative decrease from the control value, in per cent. With `C#Cc1cccc(Nc2ncnc3ccc(OCCCCNCCS(C)(=O)=O)cc23)c1`, the inhibition in [1] was 14.6%; in test [2], 3.12%; in test [3], 22.8%; in test [4], -2.77%; in test [5], -2.32%; in [6], 1.3%. The inhibition was determined as 5.15% in test [7]; 12.3% in test [8]; 15.3% in [9]; 10.3% in [10]; 19.4% in test [11]; 4.21% in test [12]. Moreover, the inhibition was 0.73% in test [13]; 1.68% in [14]; -1.52% in test [15]; 6.37% in test [16]; 29.9% in test [17]; 24.8% in test [18]. For the same compound, the figures for the inhibition in [19] and in test [20] were 63.8% and 2.76%, respectively.

With `CNC(=O)c1cncc(/C=C/c2c(C)cccc2C)c1`, the inhibition in [1] came to 0.11%; in [2] it was 0.33%; in test [3] it was 1.36%; in test [4] it was 8.07%; in test [5] it was 44.4%; in test [6], 2.95%. The inhibition in test [7] is 16.1%; in test [8], 25.5%; in test [9], 80.9%; in test [10] it was 23.2%; in [11], 65.9%; in [12], -1%. Moreover, the inhibition in [13] was 2.29%; in test [14] it was 7.98%; in [15], 45.7%; in [16], -0.21%; in test [17], 1.84%; in test [18] it was -1.45%. In addition, the inhibition in test [19] worked out at 2.45%; in test [20] it was 1.13%.

For the compound `COc1cc(N2CCN(C(C)C)CC2)ccc1Nc1nc(Nc2ccc(F)cc2C(=O)NC[C@@H](O)CO)c2cc[nH]c2n1`, the inhibition is 25.8% in test [1]; 11.9% in test [2]; 60.2% in [3]; -2.5% in [4]; -3.57% in test [5]; 0.19% in test [6]. Besides, the inhibition in test [7] was -0.58%; in test [8], 9.3%; in [9], 12.5%; in test [10], 3.1%; in test [11], 6.9%; in [12], 0.85%. Also, the inhibition is -0.23% in [13]; -2.73% in test [14]; -3.91% in test [15]; 3.24% in test [16]; 10.5% in [17]; 9.31% in [18]. Further, the values for the inhibition in [19] and in test [20] were 15.7% and 17.7%, respectively.
